# From PubChem BioAssay
# This is a sample that favours compounds with a hit; in the whole collection about 2.8% have one here.
# WRN inhibitor – WRN helicase (human) inhibition; Q14191; WRN helicase unwinding, fluorescent forked duplex, kinetic; Potency, µM (top dose mostly 114 µM), for the others: at the highest dose activity change, negative = inhibition, usual class: inhibitors; 360,000 compounds, 0.46% hits; AID 651768; further: potency means the concentration at half of the fitted maximal effect; on the % scale 0 is the no-effect control and ±100 the full control effect; nearly all actives have a fitted effect of over 55% in size
#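 Primary qHTS, 1536-well format. 20 nM WRN + compound, 15 min RT; start with 100 nM forked fluorophore/quencher duplex, 2 mM ATP (final); kinetic read ex 525/em 598 nm.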
# Pol iota inh – DNA polymerase iota (human) inhibition | 390,000 compounds, 1% hits | AID 588590 | Pol iota fluorescent replication assay, 10 min | Potency, µM (top dose mostly 115 µM), inactives show at the top dose activity, negative = inhibition, usual class: inhibitors | Q9UNA4; further: potency means the concentration at half of the fitted maximal effect
#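 Fluorescent replication assay read twice, at 0 min and 10 min after adding 50 nM (final) substrate. Enzyme (10 nM) and compounds were first incubated 15 min at room temperature; enzyme-free buffer wells were negative controls.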
# Pol kappa inh – blocks human DNA polymerase kappa activity. Q9UBT6. purified Pol kappa, fluorescent DNA synthesis assay, 10 min. Potency, µM (top dose mostly 107 µM), inactives show at the highest dose activity, negative = inhibition, actives largely listed as inhibitors. 400,000 compounds, 0.53% hits. AID 588579; further: potency means the concentration at half of the fitted maximal effect; on the % scale 0 is the no-effect control and ±100 the full control effect
#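 Kinetic fluorescence screen: compound preincubated 15 min RT with 10 nM enzyme; 50 nM substrate (final) initiates; reads at 0/10 min.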
# POLH inh – inhibitors of human DNA polymerase eta | AID 588591 | recombinant Pol eta, fluorescent DNA replication assay | Potency, µM (titrated, usually from 114 µM), for inactives: top-dose activity change, negative = inhibition, usual class: inhibitors | 390,000 compounds, 1.2% hits | Q9Y253; further: potency means the concentration at half of the fitted maximal effect; on the % scale 0 is the no-effect control and ±100 the full control effect
# Target sequence (Q9Y253 whole entry, looked up): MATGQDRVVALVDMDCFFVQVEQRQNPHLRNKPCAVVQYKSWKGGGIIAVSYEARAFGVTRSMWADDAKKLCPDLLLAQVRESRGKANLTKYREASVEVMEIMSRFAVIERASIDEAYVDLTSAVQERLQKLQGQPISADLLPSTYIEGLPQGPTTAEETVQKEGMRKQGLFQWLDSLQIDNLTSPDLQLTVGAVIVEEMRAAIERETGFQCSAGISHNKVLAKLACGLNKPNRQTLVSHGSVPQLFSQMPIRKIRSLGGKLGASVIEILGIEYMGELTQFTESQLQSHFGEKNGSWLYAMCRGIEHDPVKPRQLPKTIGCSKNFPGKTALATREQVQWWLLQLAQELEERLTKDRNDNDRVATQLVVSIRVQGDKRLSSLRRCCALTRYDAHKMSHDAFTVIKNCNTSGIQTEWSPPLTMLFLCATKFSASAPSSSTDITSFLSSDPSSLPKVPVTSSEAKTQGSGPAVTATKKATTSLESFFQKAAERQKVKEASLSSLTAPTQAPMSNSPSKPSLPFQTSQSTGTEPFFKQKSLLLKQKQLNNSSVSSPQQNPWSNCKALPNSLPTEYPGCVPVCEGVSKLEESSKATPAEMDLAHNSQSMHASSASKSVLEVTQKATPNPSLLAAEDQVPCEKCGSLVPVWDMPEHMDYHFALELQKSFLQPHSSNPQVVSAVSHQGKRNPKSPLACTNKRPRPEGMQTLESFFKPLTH
#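 Fluorescent replication assay: 50 nM final substrate added after a 15 min room-temperature compound preincubation with 10 nM enzyme. Signal taken at 0 min and again at 10 min.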
# POLB inh – blocks human DNA polymerase beta activity. Pol beta primer extension/strand displacement, fluorescence kinetic. Potency, µM (top dose mostly 114 µM), for inactives: top-dose activity change, negative = inhibition, usual class: inhibitors. 340,000 compounds, 1.3% hits. AID 485314; further: potency means the concentration at half of the fitted maximal effect; on the % scale 0 is the no-effect control and ±100 the full control effect
#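 Enzyme-only controls used 10 nM Pol beta; buffer lacking enzyme served as negative control. Compound preincubated 15 min, then 50 nM substrate added; 0 and 10 min reads at room temperature.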
# PI5P4Ka inh – blocks human PI5P4K alpha kinase activity | P48426 | PI5P4Kalpha enzyme, ADP-Glo luminescence, 60 min; stronger effect = lower value | max response, % | 330,000 compounds, 1.2% hits; active means max response of -50% or lower; inconclusive means between -30% and -50%; inactive means -30% or higher; further: value at the top dose of about 77 µM; on the % scale 0 is the no-effect control and ±100 the full control effect
#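 Enzyme plus substrate dispensed, test compounds pinned in, then ATP (5 microM final) added. After 60 min at RT, ADP-Glo reagent 1 for 45 min and reagent 2 for 30 min preceded luminescence imaging.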
# * marks the source's active call; other numbers are inactive results; ? = inconclusive; / = not tested or not shown; ! = not active in a repeat; [ ] = dose if it differs, or a comment. Unless noted, the call rests on the fitted dose curve; in most records, active means well fitted curve in the direction sought with a large enough effect; inconclusive means small, poorly fitted or top-dose-only effect, or another doubt; inactive means no such curve, though single readings can be large; an effect the other way counts as inactive or inconclusive.
SMILES,WRN inhibitor,Pol iota inh,Pol kappa inh,POLH inh,POLB inh,PI5P4Ka inh
CCc1ccc(CN(C)Cc2c(C(=O)N3CCOCC3)nc3c(C)cccn23)nc1,7.6%,/,/,-6.3%,/,-12.7
c1ccc(CN(Cc2ccco2)C(c2ccncc2)c2nnnn2C2CCCC2)cc1 (stereo not drawn),?,?,?,44.7µM*,16.2%,/
Cc1nc(SCC(=O)Nc2ccccc2Cl)c2c(C)c(C)sc2n1,2.2%,4.2%,-19.8%,-2.1%,/,0.3
CCCOc1ccc(N)cc1N,56.2µM*,?,-30.1%,?,?,-64.6*
O=c1ccc2cc(O)c(O)cc2o1,-9.7%,?,3.55µM*!,-2.2%,0.3%,-5.8
Cc1ccc2c(c1C)-c1c(ccc(C)c1C)C(=O)C2=O,-25.9%,25.1µM*,-6.0%,22.4µM*,/,7.1
O=C(CSc1c(Cl)cccc1Cl)NC1CCCc2ccccc21 (stereo not drawn),-8.2%,?,0.0%,?,?,?
COC(=O)c1c(NC(=O)CCCOc2ccc(C(C)(C)C)cc2)sc2c1C(C(=O)OC)CC2 (stereo not drawn),/,89.1µM*,?,-12.1%,-10.2%,/
Cc1c(C(=O)N/N=C/c2ccc(-c3ccccc3[N+](=O)[O-])o2)sc(N)c1C#N,?,56.2µM*,-11.6%,14.1µM*,-6.1%,-52.7*
CCN(CC)c1nc(N)c2c(N)nc(OC)cc2c1C#N,-21.9%[57.1 µM],8.91µM*,-17.1%,-14.1%,/,-5.6
CCN(CC)C(=O)c1cccc(NC(=O)CCc2nc3sc4c(c3c(=O)[nH]2)CCCC4)c1,?,?,-8.1%,-7.2%,/,-22.8
O=C(OCc1nc2ccsc2c(=O)[nH]1)c1ccco1,-27.0%,47.5%,-12.8%,4.6%,/,0.4
Cc1cc(NC(=O)CSCC(=O)N(c2ccc(F)cc2)C(C(=O)NC2CCCCC2)c2ccc(O)c(O)c2)no1 (stereo not drawn),-0.3%,?,-19.5%,?,20µM*,-12.2
COc1ccc(CCn2c(-n3nc(C)cc3C)nc3c2c(=O)[nH]c(=O)n3C)cc1,79.4µM*,-3.5%,0.2%,-20.6%,/,?
Cc1ccc(-c2cc(C(=O)Nc3ccc(S(=O)(=O)Nc4onc(C)c4C)cc3)c3ccccc3n2)cc1,0.7%[11.6 µM],42.7%,-9.7%,89.1µM*,?,-13.2
COc1cccc(NC(=O)Nc2cc(-c3cn4cccnc4n3)ccc2C)c1,/,7.4%,-4.3%,-27.9%,7.94µM*,/
COc1ccc(C(C)=NOC(=O)c2c(-c3ccccc3Cl)noc2C)cc1CN1CCOCC1,-8.0%,/,/,-15.3%,/,2.9
Cc1c(C(=O)OCCOC(C)C)[nH]c2c1C(=O)CC(c1ccco1)C2 (stereo not drawn),?,?,79.4µM*,25.1µM*,20µM*,?
O=C(COC(=O)/C=C/c1ccco1)NCCN1C(=O)CSC1=O,-5.2%,-16.0%,-19.8%,50.1µM*,/,-8.2
Cc1ccc(-c2nc3ccccc3s2)cc1NC(=S)NC(=O)/C=C/c1ccco1,?,?,-6.8%,20µM*,?,-25.3
Cc1ccc(S(=O)(=O)Oc2ccc(/C=C3\N=C(c4cccc(C)c4)OC3=O)cc2)cc1,-10.7%,37.7%,-8.0%,-15.2%,?,2.1
COc1ccc(-c2cc(=O)c3cc(OC)ccc3[nH]2)cc1,3.0%,35.5µM*,4.4%,1.4%,14.2%,-13.5
Cn1c(=O)c(C#N)c(-c2ccc(F)cc2)c2cc(C(=O)c3cc(Cl)cc(Cl)c3O)cnc21,-4.0%[11.6 µM],?,-51.6%,39.8µM*,?,?
O=C(Nc1ccc2c(c1)OCO2)c1cccc2c1C(=O)N(Cc1cccnc1)C2,-28.2%,?,-12.3%,?,39.8µM*,-15.3
CC(=O)NS(=O)(=O)c1ccc(NC(=O)/C=C/c2ccco2)cc1,-10.1%,62.4%,-14.6%,-0.7%,?,1.2
SMILES,WRN inhibitor,Pol iota inh,Pol kappa inh,POLH inh,POLB inh,PI5P4Ka inh
CCc1ccc(CN2CCC(n3nccc3NC(=O)C3CCCC3)CC2)cc1,-6.5%,1.0%,-13.3%,-11.2%,1.7%,-2.8
COc1ccc(/C=N/NC(=O)c2[nH]nc3c2CCc2ccccc2-3)cc1OC,-15.4%,-52.5%,?,?,11.2µM*,-18.6
Cc1ccc(S(=O)(=O)N2CCN(CC(=O)N/N=C/c3ccco3)CC2)cc1,-11.8%,8.0%,-15.6%,-11.2%,31.5%,9.0
CCOC(=O)c1ccc(-c2ccc(/C=C(\C#N)C(=O)Nc3cccc(C)c3)o2)cc1,/,-8.6%,-8.4%[60.1 µM],-7.2%,25.5%,/
CC1CCC(NC(=O)c2ccc3c(c2)N(Cc2ccccc2)C(=O)c2ccccc2S3(=O)=O)CC1 (stereo not drawn),/,-13.6%,-14.6%,/,-3.9%,/
O=C(COC(=O)c1ccc([N+](=O)[O-])o1)NCc1ccc(F)cc1,15.0%,?,-25.2%,89.1µM*,/,0.5
N#Cc1c(C#N)c(SSc2c(C#N)c(C#N)c(N)n2-c2ccccc2)n(-c2ccccc2)c1N,-6.3%,13.8%,-11.6%,-1.9%,/,-81.2*
COc1cccc(N(CC(=O)NC2CCCCC2)C(=O)CCC(=O)Nc2nccs2)c1,-0.6%,78.0%,-12.4%,-7.7%,-7.8%,-4.9
O=C(c1cc2ncc(Br)cn2n1)N1CCOCC1,-5.6%,-4.3%,-3.9%,0.6%,6.2%,/
C/C(=N/NC(N)=S)c1cc2ccc(O)cc2oc1=O,-5.3%,?,-14.8%,-14.9%,17.9%,?
COCCNC(=O)C1(C)CCN(Cc2csc(-c3ccc(Cl)cc3)n2)C1 (stereo not drawn),10.1%[57.1 µM],/,/,/,/,0.9
COC(=O)/C=c1/s/c(=C(\C#N)C(=O)NCc2ccco2)n(-c2ccccc2)c1=O,-7.7%[11.6 µM],89.1µM*,-10.3%,?,18.3%,-25.4
O=C(Nc1nnc(S(=O)(=O)N2CCCc3ccccc32)s1)c1ccccc1,/,23.1%,-9.1%,?,?,/
O=S(=O)(c1ccc(-c2ccon2)s1)N1CCN(c2ccncc2)CC1,-10.4%,39.8µM*,-5.9%,-34.7%,12.7%,-19.2
CCOC(=O)C1=C(O)/C(=C/c2ccc(-c3ccccc3C(=O)O)o2)SC1=Nc1ccc(C)cc1,?,?,39.8µM*,22.4µM*,3.3%,-98.9*
O=C(Cn1c(SCC(=O)N2CCc3ccccc32)nc2ccccc21)NC1CCCC1,-10.0%,-6.3%,7.1%,-7.9%,6.3%,8.0
COCCCN1C(=O)C(CC(=O)NCC2CCCCC2)CC(C(=O)N2CCOCC2)=C1C (stereo not drawn),-8.4%,/,/,-17.6%,/,5.9
CCc1ccc(-c2csc3ncn(CC(=O)NCc4ccco4)c(=O)c23)cc1,-12.1%,19.1%,1.6%,-3.9%,-20.4%,-15.7
O=C(NCc1ccc(F)cc1)C1CCCN(c2cnccn2)C1 (stereo not drawn),2.1%,-11.7%,8.5%,-6.9%,35.5%,1.9
CCN(C(=O)c1ccc(Br)o1)C1CCS(=O)(=O)C1 (stereo not drawn),-19.4%,53.7%,-8.1%,-19.0%,/,4.0
Cc1cc2nc3ccc(=[N+](C)C)cc-3sc2cc1N,/,17.8µM*,-32.4%,?,8.91µM*,-18.0
CC(C)Oc1ccc(C(=O)N/N=C/c2ccc(-c3ccc(S(=O)(=O)Nc4ncccn4)cc3)o2)cc1,50.1µM*,?,44.7µM*,2.82µM*,1.2%,?
CCOC(=O)/C(N=Nc1ccc(C(=O)O)cc1[N+](=O)[O-])=C(\C)O,8.3%,?,-13.7%,-8.9%,-26.3%,-17.7
COc1ccc(C(=O)c2ccccc2)c(O)c1,-16.3%,-0.4%,?,-8.7%,2.5%,4.3
